Shown are actives, neighbours in structure and some others; about 2.4% of the full set was active somewhere.
TMEM16A inh – mouse TMEM16A channel inhibition, primary screen; Q8BHY3; HEK293 TMEM16A/YFP iodide influx fluorescence, ionomycin; normalized B-score (activity score, 25-100; higher = stronger inhibition) at 10 µM; 1.2% of 310,000 active; AID 588511;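 active means ratio plate-corrected score three or more library SD toward inhibition, starting fluorescence score within five deviations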;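 further: score derived from kinetic fluorescence span divided by baseline fluorescence per well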
TMEM16A act – activators or potentiators of mouse TMEM16A chloride channel | Q8BHY3 | HEK293 TMEM16A/YFP-H148Q/I152L, iodide quench fluorescence; hits give low values | B-score at 10 µM | 0.3% of 340,000 active;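 active means fluorescence-ratio B-score plate-corrected deviation score at least 3 library SD below zero, with starting fluorescence score within 5 deviations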;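 further: channel opened by trigger with iodide after compound preincubation; score built on the fluorescence ratio of max minus min over baseline; more negative score means more quench and so TMEM16A activation or potentiation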
CHT allo act – allosterically activates the human high affinity choline transporter | Q9GZV3 | CHT-expressing cells, membrane potential dye, choline EC20; hits give high values; LV-AA mutant CHT in HEK293 cells | B-score at 10 µM | 0.49% of 310,000 active | AID 488977;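 active means initial fluorescence not abnormally high and integrated response B-score, plate-corrected, over 3 SD above library mean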
Target sequence (Q9GZV3 whole entry, looked up): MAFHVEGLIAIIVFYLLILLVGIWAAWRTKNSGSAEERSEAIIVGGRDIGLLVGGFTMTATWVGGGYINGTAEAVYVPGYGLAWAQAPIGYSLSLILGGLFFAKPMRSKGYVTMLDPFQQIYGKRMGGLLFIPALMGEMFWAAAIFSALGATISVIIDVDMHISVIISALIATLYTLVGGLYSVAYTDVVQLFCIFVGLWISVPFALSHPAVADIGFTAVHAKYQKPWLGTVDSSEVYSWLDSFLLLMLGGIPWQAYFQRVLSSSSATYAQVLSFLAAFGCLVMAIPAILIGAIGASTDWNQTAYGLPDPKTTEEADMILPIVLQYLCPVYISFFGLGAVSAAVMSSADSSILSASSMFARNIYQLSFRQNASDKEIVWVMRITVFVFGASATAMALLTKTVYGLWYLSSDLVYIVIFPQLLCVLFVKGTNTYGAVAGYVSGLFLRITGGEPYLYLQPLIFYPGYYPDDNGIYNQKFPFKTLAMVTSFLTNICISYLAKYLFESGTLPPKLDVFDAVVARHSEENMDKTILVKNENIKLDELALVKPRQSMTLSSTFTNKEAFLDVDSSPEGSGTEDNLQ
CHT inh – inhibitors of human choline transporter CHT; Q9GZV3; CHT-expressing cells, membrane potential dye, choline response; hits give low values; B-score at 10 µM; 0.86% of 310,000 active;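 active means B-score over 3 SD under the library average, and starting fluorescence ratio not unusually high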;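 further: choline stimulus applied at its EC90 after an EC20 pre-addition; B-score computed on integrated fluorescence ratio after choline addition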
TMEM16A reconf – reconfirmed blocker of mouse TMEM16A calcium-activated chloride channel | HEK293 TMEM16A/YFP-H148Q, iodide quench fluorescence; ionomycin added to raise cell calcium | inhibition, % at 10 µM | 39% of 2,300 active | shares compounds with TMEM16A inh;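 active means mean duplicate percent inhibition, scaled so buffer wells are 0 and the reference blocker 100, over three buffer SD above buffer mean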
HEK293 Ca mobil – counter-screen for TMEM16A inhibitors: effect on calcium mobilization. shares compounds with TMEM16A inh. TMEM16A/YFP HEK293, Fluo4 calcium mobilization. calcium response (% of ionomycin), % at 10 µM. 2% of 2,300 active;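 active means duplicate-averaged calcium signal over 20% of the ionomycin maximum, relative to buffer baseline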;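 further: each well's signal is peak minus trough fluorescence divided by its pre-addition baseline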
Parental YFP cnt – counter-screen for TMEM16A inhibitors: effect in parental YFP-HEK293 cells | 2,300 tested, under 10 active | shares compounds with TMEM16A inh | YFP ratio F(max-min)/F0 at 10 µM | AID 652233 | iodide YFP quench, ionomycin;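 active means yellow fluorescent protein signal ratio exceeding the buffer control mean by over 5 SD of those controls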;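 further: ratio is mean of duplicate wells from kinetic YFP trace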
ClC-1 rat inh – blocks the rat ClC-1 voltage-dependent chloride channel. CHO ClC-1-YFP, iodide influx fluorescence quench; iodide control reads 0, buffer control 100. 2,300 tested, under 10 active. ratio percent, % at 10 µM. AID 652236. shares compounds with TMEM16A inh;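 active means duplicate-mean ratio percent above the mean of iodide-only control wells, which defines zero, plus 5 of their SD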;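 further: higher percent means stronger block of ClC-1 iodide influx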
Numbers stand for hits; 0 = inactive; - = no result given.

SMILES	TMEM16A inh	TMEM16A act	CHT allo act	CHT inh	TMEM16A reconf	HEK293 Ca mobil	Parental YFP cnt	ClC-1 rat inh
CC(C)CCNC(=O)NC(=O)CSc1nnc(COc2ccccc2Cl)o1	0	0	0	0	-	-	-	-
CCCCSc1ccc2nc(-c3ccc(C#N)cc3)cn2c1	100	0	0	0	16.0%	0	0	0
CC(C)CCN(C(=S)Nc1cccc(C(F)(F)F)c1)C(C)c1ccccn1 (configuration not stated)	25	0	0	0	0	0	0	0
Cc1ccccc1NC(=S)NNC(=O)c1ccoc1C	100	0	0	0	0	0	0	0
Cc1c(-n2c(=O)n(Cc3ccccc3)c(=O)c3[nH]cnc32)cccc1S(C)=O (configuration not stated)	0	0	0	0	-	-	-	-
CCCC1=[N+](CC)CCn2c(C)ccc21	0	0	0	0	-	-	-	-
CCc1ccc([C@@H]2CC=C(C(=O)O)[C@H](c3ccc(F)cc3)N2S(=O)(=O)c2ccc(C)cc2)cc1	100	0	0	0	0	0	0	0
CCN1C=C(Cc2ccc(F)cc2)C2=C(C1)C(c1ccc(F)cc1)C(C#N)=C(N)O2 (configuration not stated)	25	0	0	0	0	0	0	0
Cc1ccc(NC(=O)c2ccc3c(c2)OCCO3)cc1S(=O)(=O)Nc1cccc(Cl)c1	100	0	0	0	0	0	0	0
Cc1ccccc1S(=O)(=O)N1[C@@H](c2ccc(F)cc2)C(C(=O)O)=CC[C@H]1c1ccc(Cl)cc1	100	0	0	0	28.0%	0	0	0
CCn1c(CSc2nc3ccccc3s2)nc2ccccc21	100	0	0	0	43%	0	0	0
CN(C)c1cccc2cccc(N(C)C)c12	0	0	0	0	-	-	-	-
Cc1ccc(C(=O)N2CCN(C)CC2)cc1S(=O)(=O)N1CCOCC1	0	0	0	0	-	-	-	-
C=CCn1c(SC(C)C(=O)NCc2ccc3c(c2)OCO3)nc2scc(-c3ccccc3)c2c1=O (configuration not stated)	100	0	0	0	0	0	0	0
c1ccc(Cn2c(CNc3nc4ccccc4n3CCN3CCCCC3)nc3ccccc32)cc1	0	0	0	0	-	-	-	-
CC[n+]1c(/C=C2/C=C(C)CC(C)(C)C2)sc2ccc(OC)cc21	25	0	0	0	55.5%	0	0	0
CC1c2cc3c(cc2CCN1C(=O)c1ccc(Cl)cc1)OCCCO3 (configuration not stated)	25	0	0	0	0	0	0	0
O=S(=O)(Nc1nnc(-c2ccccc2)s1)c1ccc(Cl)cc1	100	0	0	0	38.0%	0	0	0
CC1Sc2ccc(S(=O)(=O)N3CCC(C(=O)Nc4ccc(Cl)cc4)CC3)cc2NC1=O (configuration not stated)	25	0	0	0	32.0%	0	0	0
O=C(Nc1ccccc1N1CCOCC1)c1ccccc1NS(=O)(=O)c1ccc(F)c(F)c1	100	0	0	0	31%	0	0	0
O=C(O)c1ccc2cccc(Cl)c2c1O	0	0	0	0	-	-	-	-
COc1cc(CC(=O)N(C)CC(=O)Nc2ccc(Cl)c(C(F)(F)F)c2)cc(OC)c1OC	0	0	0	0	-	-	-	-
C/C(=N\NC(=S)NCCc1ccccc1)c1ccc(O)cc1O	25	0	0	0	23%	0	0	0
COCC(=O)NNC(=O)c1ccc(OC)cc1	0	0	0	0	-	-	-	-
COc1ccc(O)c(C(=O)c2coc(=N)c(C(=O)Nc3ccc(SC(F)F)cc3)c2)c1	0	0	0	0	0	0	0	0
O=C(Nc1cccnc1)c1ccc(CN2CCc3ccccc3C2)cc1	25	0	0	0	22%	0	0	0
Cc1nc(-c2ccccc2)cc(N2CCCC2)n1	0	0	0	0	-	-	-	-
CCN(CC)Cc1cc(C(=O)O)c(-c2ccccc2)o1	0	0	0	0	-	-	-	-
CC(C)(C)c1ccc(NC(=O)COC(=O)CCN2C(=O)c3cccc([N+](=O)[O-])c3C2=O)cc1	0	0	0	0	-	-	-	-

Assay outcomes: PubChem, Johns Hopkins Ion Channel Center
